Measured values published in PubChem BioAssay AID1159580 (chemical genetic matrix, 2015).
Out of some 5,500 compounds screened, about 2,000 (36%) were called active. About 18% were inconclusive and are not listed. This is one part of the list. Values without a mark were called inactive. No stated cut-off is given here; in the data, active means normalized growth mostly below about 0.91 (no sharp cut-off); inconclusive means no clear call, values can overlap the other calls; inactive means mostly above about 0.92.

Assay: chemical genetic growth profiling, strain panel (AID 1159580);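 further: tested at 20 µM; growth read once vehicle control cultures reached saturation at 30 °C; 1 = growth at the plate median or of vehicle wells; lower values mean less growth of the strain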
Conditions: S. cerevisiae deletion strains, growth OD
[1] = locus YHR030C, strain SLT2, active compounds read low
[2] = locus YHR079C, strain IRE1, active compounds read low
[3] = locus YJL095W, strain BCK1, active compounds read low
[4] = locus YJR066W, strain TOR1, active compounds read low
[5] = locus YLR113W, strain HOG1, active compounds read low
[6] = locus YNL183C, strain NPR1, active compounds read low
[7] = locus YOR231W, strain MKK1, active compounds read low
[8] = locus YPL256C, strain CLN2, active compounds read low

For `CC(C)=CCC/C(C)=C/CC/C(C)=C/CO`, the normalized growth [1] was 0.416 (active), the normalized growth [2] was 0.506 (active) and the normalized growth [3] was 0.609 (active). For the same compound, the normalized growth [4] was 0.804 (active), the normalized growth [5] was 0.35 (active) and the normalized growth [6] was 0.732 (active). For the same compound, the normalized growth [7] was 0.407 (active) and the normalized growth [8] was 0.388 (active).

Compound `CC(C)=CCC/C(C)=C/CC/C(C)=C/CC/C(C)=C/CC/C(C)=C/CC/C(C)=C/CC/C(C)=C/CC/C(C)=C/CC/C(C)=C/CO` has a normalized growth (locus YAL021C, strain ccr4, active compounds read low) of 0.988, a normalized growth (locus YAL026C, strain drs2, active compounds read low) of 1 and a normalized growth (locus YAL030W, strain snc1, active compounds read low) of 0.993. The normalized growth (locus YBL061C, strain skt5, active compounds read low) was 0.988, the normalized growth (locus YBR009C, strain hhf1, active compounds read low) was 0.995 and the normalized growth (locus YBR023C, strain chs3, active compounds read low) was 1. The normalized growth (locus YBR171W, strain sec66, active compounds read low) was 1, the normalized growth (locus YBR231C, strain swc5, active compounds read low) was 0.986 and the normalized growth (locus YBR279W, strain paf1, active compounds read low) was 0.966. The normalized growth (locus YCL011C, strain gbp2, active compounds read low) was 0.985, the normalized growth (locus YCL016C, strain dcc1, active compounds read low) was 0.99 and the normalized growth (locus YCL061C, strain MRC1, active compounds read low) was 0.994. For the same compound, the normalized growth (locus YCL069W, strain vba3, active compounds read low) was 0.99, the normalized growth (locus YCR088W, strain abp1, active compounds read low) was 0.988 and the normalized growth (locus YDL005C, strain med2, active compounds read low) was 0.992. It also gave a normalized growth (locus YDL040C, strain nat1, active compounds read low) of 0.992, a normalized growth (locus YDR001C, strain nth1, active compounds read low) of 0.99 and a normalized growth (locus YDR069C, strain doa4, active compounds read low) of 1.01. It also gave a normalized growth (locus YDR137W, strain rgp1, active compounds read low) of 1.01, a normalized growth (locus YDR159W, strain sac3, active compounds read low) of 1.1 and a normalized growth (locus YDR195W, strain ref2) of 0.997. It also gave a normalized growth (locus YDR297W, strain sur2, active compounds read low) of 0.99, a normalized growth (locus YDR334W, strain swr1, active compounds read low) of 1.01 and a normalized growth (locus YDR335W, strain msn5, active compounds read low) of 1. It also gave a normalized growth (locus YDR392W, strain spt3, active compounds read low) of 1.11, a normalized growth (locus YEL003W, strain gim4, active compounds read low) of 1 and a normalized growth (locus YEL037C, strain rad23, active compounds read low) of 1.02. The normalized growth (locus YEL061C, strain CIN8 (second series), active compounds read low) was 0.998, the normalized growth (locus YER015W, strain faa2, active compounds read low) was 0.995 and the normalized growth (locus YER016W, strain bim1, active compounds read low) was 0.991. It also gave a normalized growth (locus YER111C, strain swi4, active compounds read low) of 0.996, a normalized growth (locus YER155C, strain BEM2 (second series), active compounds read low) of 1.01 and a normalized growth (locus YFR010W, strain ubp6, active compounds read low) of 1.01. It also gave a normalized growth (locus YGL167C, strain pmr1, active compounds read low) of 1, a normalized growth (locus YGL173C, strain kem1, active compounds read low) of 0.998 and a normalized growth (locus YGL227W, strain vid30, active compounds read low) of 0.983. It also gave a normalized growth (locus YGL240W, strain doc1, active compounds read low) of 1.03, a normalized growth (locus YGL253W, strain hxk2, active compounds read low) of 0.983 and a normalized growth (locus YHR013C, strain ard1, active compounds read low) of 0.987. It also gave a normalized growth (locus YHR027C, strain rpn1, active compounds read low) of 0.986, a normalized growth [1] of 1.02 and a normalized growth [2] of 1.01. For the same compound, the normalized growth (locus YHR142W, strain chs7, active compounds read low) was 0.983, the normalized growth (locus YJL092W, strain hpr5, active compounds read low) was 1 and the normalized growth (locus YJL095W, strain BCK1 (second series), active compounds read low) was 0.992. For the same compound, the normalized growth [3] was 1.01, the normalized growth (locus YJL115W, strain asf1, active compounds read low) was 0.989 and the normalized growth (locus YJL129C, strain trk1, active compounds read low) was 0.961. It also gave a normalized growth (locus YJL154C, strain vps35, active compounds read low) of 0.995, a normalized growth (locus YJL164C, strain tpk1, active compounds read low) of 0.989 and a normalized growth (locus YJL166W, strain qcr8, active compounds read low) of 0.991. The normalized growth (locus YJL187C, strain SWE1, active compounds read low) was 1, the normalized growth [4] was 0.975 and the normalized growth (locus YKL160W, strain elf1, active compounds read low) was 0.996. For the same compound, the normalized growth (locus YKR026C, strain gcn3, active compounds read low) was 1, the normalized growth (locus YKR091W, strain srl3, active compounds read low) was 0.989 and the normalized growth (locus YLL001W, strain dnm1, active compounds read low) was 0.976. The normalized growth (locus YLL026W, active compounds read low) was 0.995, the normalized growth (locus YLL041C, strain sdh2, active compounds read low) was 0.996 and the normalized growth (locus YLR027C, strain aat2, active compounds read low) was 1.03. For the same compound, the normalized growth [5] was 0.971, the normalized growth (locus YLR221C, strain rsa3, active compounds read low) was 0.965 and the normalized growth (locus YLR258W, strain gsy2, active compounds read low) was 0.992. The normalized growth (locus YLR262C, strain YPT6 (second series), active compounds read low) was 1.01, the normalized growth (locus YLR320W, strain mms22, active compounds read low) was 0.992 and the normalized growth (locus YLR342W, strain FKS1, active compounds read low) was 0.993. The normalized growth (locus YLR357W, strain rsc2, active compounds read low) was 1.12, the normalized growth (locus YLR370C, strain arc18, active compounds read low) was 0.995 and the normalized growth (locus YLR384C, strain iki3, active compounds read low) was 0.994. For the same compound, the normalized growth (locus YML120C, strain ndi1, active compounds read low) was 0.99, the normalized growth (locus YMR058W, strain fet3, active compounds read low) was 1.05 and the normalized growth (locus YMR125W, strain sto1, active compounds read low) was 0.984. For the same compound, the normalized growth (locus YMR129W, active compounds read low) was 0.99, the normalized growth (locus YMR205C, strain PFK2, active compounds read low) was 0.982 and the normalized growth (locus YMR231W, strain pep5, active compounds read low) was 1. The normalized growth (locus YNL071W, strain lat1, active compounds read low) was 0.992, the normalized growth [6] was 0.943 and the normalized growth (locus YNL209W, strain ssb2, active compounds read low) was 0.991. For the same compound, the normalized growth (locus YNL248C, strain rpa49, active compounds read low) was 1.16 [resistant] (active), the normalized growth (locus YNL322C, strain KRE1 (second series), active compounds read low) was 0.982 and the normalized growth (locus YNR049C, strain mso1, active compounds read low) was 1.02. The normalized growth (locus YOR001W, strain rrp6, active compounds read low) was 1.03, the normalized growth (locus YOR070C, strain gyp1, active compounds read low) was 0.986 and the normalized growth (locus YOR080W, strain dia2, active compounds read low) was 1. It also gave a normalized growth (locus YOR083W, strain WHI5, active compounds read low) of 0.977, a normalized growth (locus YOR106W, strain vam3, active compounds read low) of 0.969 and a normalized growth [7] of 1. It also gave a normalized growth (locus YOR265W, strain rbl2, active compounds read low) of 1.01, a normalized growth (locus YOR270C, strain vph1, active compounds read low) of 1.12 and a normalized growth (locus YOR290C, strain snf2, active compounds read low) of 1.08. The normalized growth (locus YPL051W, strain arl3, active compounds read low) was 1.02, the normalized growth (locus YPL078C, strain atp4, active compounds read low) was 0.996 and the normalized growth (locus YPL106C, strain sse1, active compounds read low) was 1. For the same compound, the normalized growth (locus YPL240C, strain hsp82, active compounds read low) was 1 and the normalized growth [8] was 1.01.
